Assay results: PubChem BioAssay (EPA / NIEHS)
Activity calls are given as the source filed them. The calls were made as follows: active = hit-call score of the fitted dose curve at least 0.9, where 1 is the maximum; inactive = score below 0.9.

How the values were obtained:
[1] = ATG_GLI_CIS: Attagene CIS-FACTORIAL HepG2 Assay for human Zinc Finger Protein GLI1 (AID 2282945); details: HepG2, Attagene cis-factorial reporter mRNA, GLI element; actives raise or lower the signal
In short: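 HepG2 cells transiently transfected with cis-promoter multiplexed reporter units report endogenous transcription factor activity. After 24 h chemical exposure, reporter mRNA was quantified by RT-PCR, 6-FAM labelling, HpaI digestion and capillary electrophoresis, with bidirectional fitting against DMSO.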

[2] = molecular target: Bile acid receptor (Homo sapiens) (UniProt Q96RI1); assay: ATG_IR1_CIS: Attagene CIS-FACTORIAL HepG2 Assay for human Nuclear Receptor Subfamily 1 Group H Member 4 (NR1H4), IR1 submotif (AID 2282946); details: IR1 reporter transcription, actives raise or lower the signal
In short: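 Readout: reporter transcript levels by RT-PCR with fluorescent capillary electrophoresis, from HepG2 cells transiently transfected with multiplexed cis-regulated reporters and dosed 24 h. Gain- or loss-of-signal fitted versus DMSO negative control.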

[3] = ATG_GRE_CIS: Attagene CIS-FACTORIAL HepG2 Assay for human Glucocorticoid Response Elements (GRE) (AID 2282947); details: HepG2 GRE cis-reporter, Attagene multiplex mRNA; actives raise or lower the signal
In short: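 Cells (HepG2) bearing transfected cis-promoter reporter transcription units were treated with chemical for 24 hours. Reporter mRNA was measured via RT-PCR with capillary electrophoresis, and activity was fitted in both directions relative to DMSO.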

[4] = ATG_ISRE_CIS: Attagene CIS-FACTORIAL HepG2 Assay for human Interferon Regulatory Factor 1 (IRF1) binding to an Interferon-Stimulated Response Element (ISRE) (AID 2282948); details: HepG2 ISRE cis-reporter (Attagene), mRNA transcription readout; actives raise or lower the signal
In short: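 Multiplexed mRNA reporter readout in human liver HepG2 cells: cis-element-driven reporters transfected, compound added for 24 h, transcripts amplified, fluorescently labelled and sized by capillary electrophoresis; curve fitting bidirectional against DMSO.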

[5] = ATG_M_32_CIS: Attagene CIS-FACTORIAL HepG2 Assay for M32 Transcription Factor (Internal Marker) (AID 2282949); details: HepG2 Attagene cis-factorial M32 reporter, mRNA; actives raise or lower the signal;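 also: background control marker of the multiplexed CIS panel rather than a real target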
In short: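 HepG2 transfectants (cis-regulated reporter transcription units) dosed 24 h. Reporter mRNA by RT-PCR plus CE, analysed as gain or loss relative to DMSO.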

[6] = ATG_M_06_CIS: Attagene CIS-FACTORIAL HepG2 Assay for M06 Transcription Factor (Internal Marker) (AID 2282950); details: HepG2 Attagene CIS-FACTORIAL M06 internal marker reporter; actives raise or lower the signal
In short: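 HepG2 cells transiently transfected with cis-regulated multiple reporter transcription units were exposed to chemical for 24 h; reporter mRNA was quantified by RT-PCR, 6-FAM primer labelling, HpaI digestion and capillary electrophoresis, fitted bidirectionally against DMSO.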

[7] = molecular target: Hypoxia-inducible factor 1-alpha (Homo sapiens) (UniProt Q16665); assay: ATG_HIF1a_CIS: Attagene CIS-FACTORIAL HepG2 Assay for human Hypoxia Inducible Factor 1 (HIF1A) (AID 2282951); details: HepG2 Attagene cis-factorial HIF1a reporter transcription; actives raise or lower the signal
In short: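 Endogenous-TF cis reporter readout, human HepG2 cells, 24 h incubation; mRNA detected via RT-PCR and capillary electrophoresis fluorescence; DMSO-normalised bidirectional fitting.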

[8] = molecular target: Heat shock factor protein 1 (Homo sapiens) (UniProt Q00613); assay: ATG_HSE_CIS: Attagene CIS-FACTORIAL HepG2 Assay for human Heat Shock Transcription Factor 1 (HSE) (AID 2282953); details: HepG2 HSE cis-reporter, Attagene RNA transcription; actives raise or lower the signal
In short: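 HepG2 cells transiently transfected with multiple reporter transcription units under cis-regulatory promoter control, measuring endogenous transcription factor activity. After 24 h chemical exposure, reporter mRNA quantified by RT-PCR, fluorescent labelling, HpaI digestion and capillary electrophoresis; bidirectional fit versus DMSO.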

[9] = ATG_MRE_CIS: Attagene CIS-FACTORIAL HepG2 Assay for human Metal Responsive Element (MRE) (AID 2282954); details: HepG2 MRE cis-reporter transcription, Attagene multiplex; actives raise or lower the signal
In short: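 Cells were transfected with cis-promoter reporter transcription units, then dosed for 24 h. RNA was reverse-transcribed, amplified, fluorescently labelled and resolved by capillary electrophoresis, and activity was fitted in both directions relative to DMSO.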

[10] = ATG_PBREM_CIS: Attagene CIS-FACTORIAL HepG2 Assay for human Phenobarbital-responsive Enhancer Module (PBREM) (AID 2282955); details: HepG2 PBREM cis-reporter, Attagene multiplexed transcription; actives raise or lower the signal
In short: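 Readout: reporter mRNA, fluorescent RT-PCR fragments separated by capillary electrophoresis. System: HepG2 transiently transfected with cis-regulated reporter units. Exposure: 24 h. Analysis: bidirectional, DMSO baseline.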

[11] = molecular target: Paired box protein Pax-6 (Homo sapiens) (UniProt P26367); assay: ATG_Pax6_CIS: Attagene CIS-FACTORIAL HepG2 Assay for human Paired Box 6 (PAX6) (AID 2282956); details: HepG2 CIS-FACTORIAL PAX6 reporter transcription, RNA readout; actives raise or lower the signal
In short: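 Fluorescent RT-PCR products separated by capillary electrophoresis report PAX6-linked promoter mRNA in HepG2 cells 24 h post-dose. Curves fitted bidirectionally, DMSO as negative control.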

[12] = ATG_PXRE_CIS: Attagene CIS-FACTORIAL HepG2 Assay for human Pregnane X Receptor Element (PXRE) (AID 2282957); details: HepG2 Attagene CIS-FACTORIAL PXRE reporter, mRNA; actives raise or lower the signal
In short: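 Reporter transcripts under endogenous PXR-responsive cis-regulation quantified from total RNA of transfected HepG2 cells 24 h post-dosing, via RT-PCR with fluorescent primer extension and capillary electrophoresis. Gain or loss of signal fitted against DMSO baseline.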

[13] = ATG_RORE_CIS: Attagene CIS-FACTORIAL HepG2 Assay for human RAR-related Orphan Receptor Element (RORE) (AID 2282959); details: HepG2 Attagene cis-factorial RORE reporter, mRNA; actives raise or lower the signal
In short: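 Measured here: transcript induction of a cis-regulated reporter in HepG2 cells transiently transfected via FuGene 6. After 24 h, RNA was processed by RT-PCR and fluorescent capillary electrophoresis; DMSO defined baseline activity.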

[14] = ATG_Sox_CIS: Attagene CIS-FACTORIAL HepG2 Assay for human SRY-box transcription factor (SOX) (AID 2282960); details: HepG2 Attagene cis-factorial SOX reporter, mRNA; actives raise or lower the signal
In short: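 Using transiently transfected HepG2 cells, reporter transcription driven by cis elements was assessed 24 h after dosing. Signal was fluorescence of capillary-separated RT-PCR products, with DMSO defining baseline activity.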

[15] = molecular target: Transcription factor Sp1 (Homo sapiens) (UniProt P08047); assay: ATG_Sp1_CIS: Attagene CIS-FACTORIAL HepG2 Assay for human Specificity Protein 1 (Sp1) (AID 2282961); details: HepG2 Sp1 cis-reporter transcription, actives raise or lower the signal
In short: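 After transient transfection of HepG2 cells with cis-promoter reporter units and 24 h chemical treatment, reporter transcripts were quantified by RT-PCR and capillary electrophoresis fluorescence. Gain- and loss-of-signal fitted against DMSO.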

[16] = ATG_SREBP_CIS: Attagene CIS-FACTORIAL HepG2 Assay for human Sterol Regulatory Element Binding (SREBP) (AID 2282962); details: HepG2 Attagene cis-factorial SREBP reporter, mRNA; actives raise or lower the signal
In short: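 Endogenous factor activity is measured in HepG2 through multiplexed reporter units under cis-element control. Following a 24 h incubation, reporter transcripts are reverse-transcribed, PCR-amplified and sized by capillary electrophoresis; activity is fitted in both directions relative to DMSO.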

[17] = molecular target: Signal transducer and activator of transcription 3 (Homo sapiens) (UniProt P40763); assay: ATG_STAT3_CIS: Attagene CIS-FACTORIAL HepG2 Assay for human Signal Transducer and Activator of Transcription 3 (STAT3) (AID 2282963); details: HepG2, Attagene cis-factorial STAT3 reporter transcription; actives raise or lower the signal
In short: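 HepG2, MRTU-transfected, 24 h dosing. RNA → RT → PCR → FAM label → HpaI → CE. Bidirectional fit vs DMSO.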

[18] = ATG_TA_CIS: Attagene CIS-FACTORIAL HepG2 Assay for human TA Basal Promoter (AID 2282964); details: HepG2 Attagene CIS-factorial TA basal promoter reporter; actives raise or lower the signal
In short: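 HepG2 cells transiently transfected with multiplexed cis-promoter reporter units, dosed 24 h. Reporter mRNA measured by RT-PCR, 6-FAM labelling, HpaI digestion and capillary electrophoresis; bidirectional fit versus DMSO baseline, serving as background control.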

[19] = molecular target: Hepatocyte nuclear factor 6 (Homo sapiens) (UniProt Q9UBC0); assay: ATG_HNF6_CIS: Attagene CIS-FACTORIAL HepG2 Assay for human Hepatocyte Nuclear Factor 6 (HNF6) (AID 2282952); details: HepG2 Attagene cis-factorial HNF6 reporter transcription; actives raise or lower the signal
In short: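 Endogenous factor activity read in transiently transfected HepG2 via promoter-regulated reporter transcripts. RNA harvested 24 h post-dosing, reverse-transcribed, PCR-amplified, FAM-labelled, HpaI-digested and resolved by capillary electrophoresis; fitted in both directions against DMSO.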

[20] = ATG_PPRE_CIS: Attagene CIS-FACTORIAL HepG2 Assay for human Peroxisome Proliferator-activated Response Element (PPRE) (AID 2282958); details: HepG2 PPRE cis-element reporter, Attagene transcription factor profiling; actives raise or lower the signal
In short: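 After human HepG2 hepatoma cells were transiently transfected with cis-promoter reporter constructs, they were exposed to test chemicals for 24 hours. Reporter RNA was then reverse-transcribed, PCR-amplified, FAM-labeled, HpaI-digested and quantified by capillary electrophoresis.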

Measured: outcome

Sequence of Heat shock factor protein 1 (Homo sapiens) (Q00613 whole entry, looked up): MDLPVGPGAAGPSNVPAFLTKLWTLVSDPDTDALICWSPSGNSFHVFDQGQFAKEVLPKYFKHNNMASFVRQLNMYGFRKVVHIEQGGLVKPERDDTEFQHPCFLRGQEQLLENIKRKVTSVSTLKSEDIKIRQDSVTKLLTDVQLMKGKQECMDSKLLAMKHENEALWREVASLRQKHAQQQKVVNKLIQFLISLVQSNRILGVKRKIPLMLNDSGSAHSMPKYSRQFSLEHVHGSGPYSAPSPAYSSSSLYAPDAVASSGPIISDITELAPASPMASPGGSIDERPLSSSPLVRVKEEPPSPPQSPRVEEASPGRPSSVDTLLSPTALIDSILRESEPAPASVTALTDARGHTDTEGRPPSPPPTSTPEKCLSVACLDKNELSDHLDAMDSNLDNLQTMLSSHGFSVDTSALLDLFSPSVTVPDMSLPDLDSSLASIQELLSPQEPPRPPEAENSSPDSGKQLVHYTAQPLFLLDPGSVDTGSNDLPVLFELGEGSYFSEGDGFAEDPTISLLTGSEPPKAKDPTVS
Sequence of Transcription factor Sp1 (Homo sapiens) (P08047 whole entry, looked up): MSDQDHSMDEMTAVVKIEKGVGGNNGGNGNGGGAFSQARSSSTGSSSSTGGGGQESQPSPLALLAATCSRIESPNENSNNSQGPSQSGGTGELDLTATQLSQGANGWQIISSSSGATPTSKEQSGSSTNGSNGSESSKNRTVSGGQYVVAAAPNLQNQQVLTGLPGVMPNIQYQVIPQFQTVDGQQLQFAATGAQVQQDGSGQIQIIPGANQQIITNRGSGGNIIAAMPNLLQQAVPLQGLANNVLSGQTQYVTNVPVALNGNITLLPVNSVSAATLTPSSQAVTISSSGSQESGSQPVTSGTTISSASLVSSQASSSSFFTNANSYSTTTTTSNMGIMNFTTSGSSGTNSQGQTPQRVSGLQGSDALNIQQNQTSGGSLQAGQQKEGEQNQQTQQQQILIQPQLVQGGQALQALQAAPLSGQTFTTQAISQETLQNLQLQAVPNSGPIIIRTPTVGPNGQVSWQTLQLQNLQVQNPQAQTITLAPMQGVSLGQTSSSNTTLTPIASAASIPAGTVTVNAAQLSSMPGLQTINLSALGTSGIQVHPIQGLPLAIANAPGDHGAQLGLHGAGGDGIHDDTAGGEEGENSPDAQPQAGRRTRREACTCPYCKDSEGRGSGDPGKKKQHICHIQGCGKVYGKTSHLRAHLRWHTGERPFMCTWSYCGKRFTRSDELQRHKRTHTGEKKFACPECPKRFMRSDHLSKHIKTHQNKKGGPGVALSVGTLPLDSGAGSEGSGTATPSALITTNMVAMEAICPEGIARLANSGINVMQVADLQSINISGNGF
Sequence of Signal transducer and activator of transcription 3 (Homo sapiens) (P40763 whole entry, looked up): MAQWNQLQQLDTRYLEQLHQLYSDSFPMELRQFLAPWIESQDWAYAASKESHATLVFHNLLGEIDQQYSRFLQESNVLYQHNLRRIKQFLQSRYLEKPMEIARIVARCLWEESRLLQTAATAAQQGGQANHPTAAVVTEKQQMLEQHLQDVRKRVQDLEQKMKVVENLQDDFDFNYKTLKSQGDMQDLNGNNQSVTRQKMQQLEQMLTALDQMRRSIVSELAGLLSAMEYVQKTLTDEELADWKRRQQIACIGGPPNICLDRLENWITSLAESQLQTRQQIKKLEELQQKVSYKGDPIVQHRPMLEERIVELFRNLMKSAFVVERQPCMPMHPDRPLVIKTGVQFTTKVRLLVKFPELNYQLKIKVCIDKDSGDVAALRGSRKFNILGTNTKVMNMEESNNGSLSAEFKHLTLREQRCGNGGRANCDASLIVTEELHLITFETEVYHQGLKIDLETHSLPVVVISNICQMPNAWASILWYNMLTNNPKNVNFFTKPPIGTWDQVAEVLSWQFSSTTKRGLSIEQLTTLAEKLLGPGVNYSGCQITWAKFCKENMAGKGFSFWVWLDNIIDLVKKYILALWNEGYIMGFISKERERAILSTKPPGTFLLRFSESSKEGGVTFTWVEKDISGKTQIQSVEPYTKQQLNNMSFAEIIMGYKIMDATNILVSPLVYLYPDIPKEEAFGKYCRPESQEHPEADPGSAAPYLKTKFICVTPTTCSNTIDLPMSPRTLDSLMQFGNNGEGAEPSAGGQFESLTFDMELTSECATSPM
Sequence of Hypoxia-inducible factor 1-alpha (Homo sapiens) (Q16665 whole entry, looked up): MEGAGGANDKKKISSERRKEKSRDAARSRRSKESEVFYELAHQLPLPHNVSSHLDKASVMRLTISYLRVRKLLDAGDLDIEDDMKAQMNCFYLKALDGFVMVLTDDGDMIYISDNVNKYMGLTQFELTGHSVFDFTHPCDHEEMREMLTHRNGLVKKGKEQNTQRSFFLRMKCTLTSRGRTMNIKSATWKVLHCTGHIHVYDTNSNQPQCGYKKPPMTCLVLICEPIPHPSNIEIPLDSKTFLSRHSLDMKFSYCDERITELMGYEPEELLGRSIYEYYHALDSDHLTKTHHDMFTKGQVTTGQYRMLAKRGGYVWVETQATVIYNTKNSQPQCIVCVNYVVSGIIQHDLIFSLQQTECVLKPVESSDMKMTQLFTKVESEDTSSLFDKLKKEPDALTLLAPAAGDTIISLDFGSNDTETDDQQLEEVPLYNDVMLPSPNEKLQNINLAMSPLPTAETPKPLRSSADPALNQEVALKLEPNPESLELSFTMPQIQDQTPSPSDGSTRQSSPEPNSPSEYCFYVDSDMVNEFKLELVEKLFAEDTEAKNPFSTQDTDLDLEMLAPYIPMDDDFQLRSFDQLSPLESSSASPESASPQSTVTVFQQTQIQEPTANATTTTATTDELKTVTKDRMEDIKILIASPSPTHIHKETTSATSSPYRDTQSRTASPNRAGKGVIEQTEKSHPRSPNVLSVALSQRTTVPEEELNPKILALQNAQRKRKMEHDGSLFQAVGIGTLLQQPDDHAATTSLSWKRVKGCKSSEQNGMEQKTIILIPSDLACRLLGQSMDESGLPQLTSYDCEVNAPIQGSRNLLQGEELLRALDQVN
Sequence of Paired box protein Pax-6 (Homo sapiens) (P26367 whole entry, looked up): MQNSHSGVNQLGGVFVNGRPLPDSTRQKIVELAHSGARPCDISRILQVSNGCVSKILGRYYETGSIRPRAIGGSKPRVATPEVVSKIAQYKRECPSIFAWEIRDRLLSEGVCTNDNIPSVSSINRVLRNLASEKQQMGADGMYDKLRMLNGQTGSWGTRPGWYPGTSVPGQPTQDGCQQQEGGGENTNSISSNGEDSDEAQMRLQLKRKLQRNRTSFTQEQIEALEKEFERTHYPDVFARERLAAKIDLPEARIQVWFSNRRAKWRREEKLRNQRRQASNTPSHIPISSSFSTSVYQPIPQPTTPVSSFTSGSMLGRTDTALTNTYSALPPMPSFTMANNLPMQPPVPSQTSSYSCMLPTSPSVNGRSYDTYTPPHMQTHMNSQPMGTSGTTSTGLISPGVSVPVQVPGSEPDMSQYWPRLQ
Sequence of Bile acid receptor (Homo sapiens) (Q96RI1 whole entry, looked up): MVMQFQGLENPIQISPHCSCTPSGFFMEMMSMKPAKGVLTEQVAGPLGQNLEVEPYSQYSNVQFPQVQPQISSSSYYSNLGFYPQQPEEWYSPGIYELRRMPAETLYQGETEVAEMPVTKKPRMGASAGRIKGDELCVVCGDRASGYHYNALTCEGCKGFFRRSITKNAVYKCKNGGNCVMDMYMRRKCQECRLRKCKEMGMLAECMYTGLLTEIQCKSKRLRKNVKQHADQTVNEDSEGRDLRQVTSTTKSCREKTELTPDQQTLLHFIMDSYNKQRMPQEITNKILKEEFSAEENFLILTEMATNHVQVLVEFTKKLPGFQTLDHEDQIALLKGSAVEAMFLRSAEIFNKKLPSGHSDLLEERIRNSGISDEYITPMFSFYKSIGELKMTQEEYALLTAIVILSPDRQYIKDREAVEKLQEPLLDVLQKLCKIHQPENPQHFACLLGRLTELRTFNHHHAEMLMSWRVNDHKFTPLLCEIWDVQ
Sequence of Hepatocyte nuclear factor 6 (Homo sapiens) (Q9UBC0 whole entry, looked up): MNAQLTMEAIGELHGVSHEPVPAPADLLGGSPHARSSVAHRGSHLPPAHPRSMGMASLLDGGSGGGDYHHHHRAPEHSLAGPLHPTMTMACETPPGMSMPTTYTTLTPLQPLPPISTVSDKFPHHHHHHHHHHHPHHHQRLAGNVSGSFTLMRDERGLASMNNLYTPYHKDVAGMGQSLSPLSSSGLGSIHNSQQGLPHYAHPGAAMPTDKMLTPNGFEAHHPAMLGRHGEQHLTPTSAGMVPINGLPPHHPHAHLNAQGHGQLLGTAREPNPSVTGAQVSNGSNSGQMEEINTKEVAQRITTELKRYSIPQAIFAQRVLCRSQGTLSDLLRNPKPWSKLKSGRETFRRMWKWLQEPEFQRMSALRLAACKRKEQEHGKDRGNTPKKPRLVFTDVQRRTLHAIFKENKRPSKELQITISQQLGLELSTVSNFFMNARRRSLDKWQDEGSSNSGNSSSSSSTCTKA

FC(F)(F)COC(OCC(F)(F)F)OCC(F)(F)F
not listed: [19] | [20]
inactive: all other assays above

O=C(O)c1cccc(C(=O)O)c1
not listed: [10] | [20]
inactive: all other assays above

C[Si](C)(C)C(F)(F)C(F)(F)C(F)(F)F
not listed: [20]
inactive: all other assays above

Nc1ccn([C@@H]2O[C@H](CO)[C@@H](O)[C@@H]2O)c(=O)n1
not listed: [20]
inactive: all other assays above

FC(F)(F)C(F)(F)C(F)(F)C(F)(F)C(F)(F)C(F)(F)I
not listed: [19]
inactive: all other assays above

FC(F)=C(F)C(F)(F)C(F)(F)C(F)(F)C(F)(F)C(F)(F)C(F)(F)F
inactive: all assays above
